# ChEMBL document CHEMBL5606458, “ASAP - ZIKV NS2B-NS3 protease fluorescence single point” (2024)
# In all, about 2,700 compounds went through this assay and about 160 (5.9%) showed an effect of 50% or more. Shown is part of a subset that was picked to be rich in strong results.
# Molecular target: Nonstructural protein 3 (Zika virus) (UniProt A0A024AXB9)
# Sequence (A0A024AXB9 as listed by the source): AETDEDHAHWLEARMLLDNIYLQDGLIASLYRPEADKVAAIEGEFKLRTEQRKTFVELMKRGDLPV
structure (smiles),measurement,setting,value
CC(C)(C)OC(=O)Cn1ccnc(N2CC[C@@H](CO)C2)c1=O,inhibition,"PRVABC59, Concentration 49.5 uM, Number of replicates 2.0, Standard deviation 1.325865675699347 %",11.6%
same,inhibition,"PRVABC59, Concentration 99.01 uM, Number of replicates 2.0, Standard deviation 1.7656333109073532 %",22.2%
same,inhibition,"PRVABC59, Concentration 198.0 uM, Number of replicates 2.0, Standard deviation 1.622873505631253 %",37.1%
O=C(O)c1cc(Cl)ccc1NS(=O)(=O)c1ccc(Br)cc1,inhibition,"PRVABC59, Concentration 49.5 uM, Number of replicates 2.0, Standard deviation 0.7950601733582335 %",7.77%
same,inhibition,"PRVABC59, Concentration 99.01 uM, Number of replicates 2.0, Standard deviation 0.4216229111618842 %",14.7%
same,inhibition,"PRVABC59, Concentration 198.0 uM, Number of replicates 2.0, Standard deviation 0.3312742292956271 %",24.5%
CCn1ccnc(N2CC[C@H](c3ccc(C#N)cc3)C2)c1=O,inhibition,"PRVABC59, Concentration 49.5 uM, Number of replicates 2.0, Standard deviation 3.318813799365356 %",8.78%
same,inhibition,"PRVABC59, Concentration 99.01 uM, Number of replicates 2.0, Standard deviation 2.601162551030959 %",17.7%
same,inhibition,"PRVABC59, Concentration 198.0 uM, Number of replicates 2.0, Standard deviation 2.251403725502818 %",31.6%
CCn1ccnc(N2CC[C@H](C3CCOCC3)C2)c1=O,inhibition,"PRVABC59, Concentration 50.0 uM, Number of replicates 2.0, Standard deviation 1.8994947363510455 %",7.04%
same,inhibition,"PRVABC59, Concentration 100.0 uM, Number of replicates 2.0, Standard deviation 0.728011618047951 %",14.4%
same,inhibition,"PRVABC59, Concentration 200.0 uM, Number of replicates 2.0, Standard deviation 0.3716947428915149 %",27.3%
N[C@H]1C[C@H](CNC(=O)[C@@H](NC(=O)OCc2ccccc2)c2ccc(OCc3ccccc3)cc2)C1,inhibition,"PRVABC59, Concentration 49.5 uM, Number of replicates 2.0, Standard deviation 3.7963377615811797 %",3.96%
same,inhibition,"PRVABC59, Concentration 99.01 uM, Number of replicates 2.0, Standard deviation 2.5827561793492815 %",42.9%
same,inhibition,"PRVABC59, Concentration 198.0 uM, Number of replicates 2.0, Standard deviation 1.1643103990361166 %",82.5%
O=Cc1ccc(N2CCC(C(=O)N3C[C@@H]4C[C@H](C3)c3cccc(=O)n3C4)CC2)cc1,inhibition,"PRVABC59, Concentration 50.0 uM, Number of replicates 1.0",21.2%
CC(C)Oc1cc(COc2cccnc2F)nc(N2CCNCC2)n1,inhibition,"PRVABC59, Concentration 49.5 uM, Number of replicates 2.0, Standard deviation 2.4105168451759336 %",4.13%
same,inhibition,"PRVABC59, Concentration 99.01 uM, Number of replicates 2.0, Standard deviation 2.7698794201931607 %",16.6%
same,inhibition,"PRVABC59, Concentration 198.0 uM, Number of replicates 2.0, Standard deviation 3.834837221821941 %",38.4%
COC(=O)c1cncc(OCc2cc(OC)nc(N3CCNCC3)n2)c1,inhibition,"PRVABC59, Concentration 49.5 uM, Number of replicates 2.0, Standard deviation 0.44537620063304795 %",8.58%
same,inhibition,"PRVABC59, Concentration 99.01 uM, Number of replicates 2.0, Standard deviation 1.920430256118165 %",19.8%
same,inhibition,"PRVABC59, Concentration 198.0 uM, Number of replicates 2.0, Standard deviation 1.464841031153957 %",42.9%
COc1cc(COc2cncc3ccccc23)nc(N2CCNCC2)n1,inhibition,"PRVABC59, Concentration 49.5 uM, Number of replicates 2.0, Standard deviation 3.6633197788698872 %",18.2%
same,inhibition,"PRVABC59, Concentration 99.01 uM, Number of replicates 2.0, Standard deviation 8.620902514901289 %",33.6%
same,inhibition,"PRVABC59, Concentration 198.0 uM, Number of replicates 2.0, Standard deviation 2.631600667850739 %",48.9%
COc1cc(C(=O)Nc2cnc3ccccc3c2)nc(N2CCNCC2)n1,inhibition,"PRVABC59, Concentration 49.5 uM, Number of replicates 2.0, Standard deviation 31.670721297793175 %",46.6%
same,inhibition,"PRVABC59, Concentration 99.01 uM, Number of replicates 2.0, Standard deviation 1.978331259427643 %",52.6%
same,inhibition,"PRVABC59, Concentration 198.0 uM, Number of replicates 2.0, Standard deviation 3.25586764970173 %",44.4%
CCCC[C@H](NC(C)=O)C(=O)N[C@H](C(=O)NCc1ccc(CN)cc1)c1ccccc1,inhibition,"PRVABC59, Concentration 49.5 uM, Number of replicates 2.0, Standard deviation 2.0326302034025616 %",1.09%
same,inhibition,"PRVABC59, Concentration 99.01 uM, Number of replicates 2.0, Standard deviation 38.99982941752366 %",27.9%
same,inhibition,"PRVABC59, Concentration 198.0 uM, Number of replicates 2.0, Standard deviation 3.137845684278008 %",79.1%
CCCC[C@H](NC(C)=O)C(=O)N[C@@H](C(=O)NCc1ccc(C(N)=O)cc1)c1ccc(OCc2ccccc2)cc1,inhibition,"PRVABC59, Concentration 49.5 uM, Number of replicates 2.0, Standard deviation 1.682765526064386 %",-0.555%
same,inhibition,"PRVABC59, Concentration 99.01 uM, Number of replicates 2.0, Standard deviation 1.8317792493099265 %",2.22%
same,inhibition,"PRVABC59, Concentration 198.0 uM, Number of replicates 2.0, Standard deviation 1.8535860287294632 %",8.29%
